Rows were chosen to be rich in hits. Some 3.4% of all compounds tested hit in one or more screens of this group.
APP 5'UTR act: activators of APP 5'UTR luciferase reporter, primary screen, SH-SY5Y cells; actives 1% (n = 190,000); AID 1276, 2008; SH-SY5Y APP 5'UTR luciferase reporter, luminescence; zero percent = DMSO vehicle wells; activation, % at 2 µM;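 active means activation above a set limit, based on mean plus 3 SD of controls, cut at about 140% in these data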
hgDAF-12 ag: H. glycines DAF-12 receptor agonists, primary screen, cell-based, luminescence, HEK293, GAL4 fusion, UAS-luciferase; Nuclear hormone receptor DAF-12 (Heterodera glycines), GAL4 fusion; HEK293 GAL4-hgDAF12 UAS-luciferase reporter, agonist luminescence; normalized to butyrate control; activation, % at 6.8 µM; actives 1.8% (n = 370,000);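 active means activation above a cutoff set at the mean of all screened compounds plus 3 SD, cut at about 10% in these data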;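 further: 0% = DMSO wells and 100% = sodium butyrate wells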
NF-kB expr up: activators of NF-kB expression in neurons, primary screen, cell-based, HTS; human neuronal cells, NF-kB reporter expression; hits give high values; fold change at 12.5 µM; actives 1.6% (n = 190,000); in the data active means fold change above about 3.3
hcDAF12 agonist: H. contortus DAF-12 nuclear receptor activators, primary screen, cell-based, luminescence, HEK293, lit1-tk-luc reporter | HEK293 hcDAF-12 lit1-tk-luc reporter; 0% DMSO, 100% Δ7-dafachronic acid | activation, % at 6.8 µM | actives 1.4% (n = 370,000);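 active means activation above the mean of all tested compounds plus 3 SD, cut at about 5.5% in these data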;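 further: 100% = response to 3 µM Δ7-dafachronic acid high control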
ssDAF12 agonist: S. stercoralis DAF-12 nuclear receptor activators, primary screen, cell-based, luminescence, HEK293, GRIP1 co-expression, lit1-tk-luc. Nuclear hormone receptor DAF-12 (Strongyloides stercoralis). HEK293 ssDAF-12/GRIP1 lit1-tk-luc reporter; % of 3 µM dafachronic acid response. activation, % at 6.8 µM. actives 1% (n = 370,000). AID 652126, 2013;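 active means activation above the mean over all tested compounds plus 3 SD, cut at about 0.9% in these data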;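 further: 0% = DMSO-only wells and 100% = 3 µM delta7-dafachronic acid wells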
* hit, by the source's call; . = no result given.

SMILES | APP 5'UTR act | hgDAF-12 ag | NF-kB expr up | hcDAF12 agonist | ssDAF12 agonist
CCOC(=O)N1CCN(C(=O)C[C@H]2C[C@@]3(C(=O)OC)C(=C[C@H](C(C)(C)C)O[C@@H]3C)N(CCc3ccc(OC)c(OC)c3)C2=O)CC1 | . | 0 | . | 0 | -1
O=C(Nc1ncccn1)c1cccc(Cl)c1 | . | -1 | . | 5 | 1
COC(=O)[C@@]12CCCCC3=C1N(CCC3)C(=O)[C@H]2CC(=O)N1CCCC1 | . | 1 | . | -1 | -1
COc1ccccc1NC(=S)NNC(=O)c1nn(C)c(C)c1Br | 41 | 12* | 2.8 | 3 | 0
CCc1ccc(Nc2cc(C)nc3ncnn23)cc1 | . | 0 | . | -3 | -2
C[C@H]1[C@@H](NC(=O)c2ccc(Cl)c(C(F)(F)F)c2)CC[C@@]23CCCN2C(=O)CCC[C@@H]13 | . | 0 | . | -2 | -2
O=C(NC1=NCCS1)c1cc(-c2ccc(F)cc2)nc2ccccc12 | -11 | 2 | 0.99 | -2 | -1
C=CCN=C1NC(c2ccc(F)cc2)C(C(=O)OC)=C(C)N1Cc1ccccc1C(F)(F)F (stereo not drawn) | . | 2 | . | -2 | -1
CCn1c(SCC(=O)c2cc(OC)ccc2OC)nnc1C(C)C | 7 | 3 | 1 | 3 | 1.2*
N/C(=N\c1nc2ccccc2o1)NC(=O)c1ccccc1F | 119 | 3 | 2.1 | 1 | -1
CC1CC(c2ccccc2)=Nc2ccccc2N1 (stereo not drawn) | . | 8 | . | 5.7* | 0
C#CCSc1ncc(-c2ccccc2)cn1 | 13 | 13* | 1.9 | 4 | 1.9*
O=C(CSc1nc2ccccc2s1)N1CCCCC1 | 58 | 12* | 2.4 | 4 | 1
COc1ccc(NC(=O)n2ncc3c(C)cccc32)cc1OC | . | 5 | . | -1 | 0
CCCC[C@H](C(=O)N(C)c1cccc(OC)c1)[C@@H](O)c1ccc2ccccc2c1 | . | -1 | . | -3 | -1
O=C(CN1CCN(S(=O)(=O)c2ccc(Br)cc2)CC1)c1ccc(O)c(O)c1 | . | 1 | . | 5.9* | -1
O=C(CCc1ccccc1)N[C@H]1/C(=N/O)CCC[C@]12C(=O)N(Cc1ccccc1)c1ccccc12 | . | 2 | . | -3 | -1
Fc1ccc(/C=C\c2nccc3c2[nH]c2ccccc23)cc1 | 12 | 9 | 1 | 5.6* | 0
S=C(NCCc1ccccc1)Nc1ccc(Cl)cc1 | 25 | 11* | 1.1 | 1 | 0
Cc1ccc(C(=O)Oc2coc(CSc3ncccn3)cc2=O)cc1[N+](=O)[O-] | . | -1 | . | -1 | -1
CC1CCN(CCCOc2ccc(OCc3ccccc3)cc2)CC1 | 7 | 1 | 5.1* | -1 | -1
O=c1c(-c2nc3ccccc3s2)cccn1Cc1ccccc1 | 82 | 12* | 3.7* | 1 | 0
Cc1c(Cl)cnc(NC(=O)COC(=O)c2cc3c(s2)CCC(C)C3)c1Cl (stereo not drawn) | 5 | 5 | 0.97 | 1 | 1.4*
Cc1ccc(-n2c(C)csc2=N)cc1 | 113 | 9 | 3.5* | 3 | 1
CCc1ccc2[nH]c(C(=O)Nc3ccc(C)c(F)c3)cc2c1 | . | 7 | . | 5.8* | 0
SMILES | APP 5'UTR act | hgDAF-12 ag | NF-kB expr up | hcDAF12 agonist | ssDAF12 agonist
CS(=O)(=O)NN1C(=O)c2ccccc2NC1c1c[nH]c2ccccc12 (stereo not drawn) | 14 | 3 | 1.2 | 6.2* | 0
CCOC(=O)[C@]12CCCCC/C=C\1N(CCc1ccc(Cl)cc1)C(=O)[C@H]2CC(=O)NCC1CCCCC1 | . | 5 | . | -3 | -1
O=C(Cc1ccccc1)NNC(=O)Nc1ccc(Cl)c(Cl)c1 | 4 | 0 | 0.92 | -2 | -2
O=C(NN=C1CCCCCC1)c1ccncc1 | . | 3 | . | 0 | 0
O=C(NNC1=NCCCCC1)Nc1ccc(Cl)cc1 | . | 2 | . | -1 | 0
O=C(CSc1cccc[n+]1[O-])c1cc(Cl)ccc1Cl | -27 | -3 | 7* | 0 | -1
COc1cc2cc(C(=O)N3CCC(Cc4ccccc4)CC3)[nH]c2cc1OC | . | -1 | . | -1 | -1
CCc1nnc(NC(=O)CSc2nc3cc4c(cc3cc2CC)OCCO4)s1 | -4 | 3 | 3.5* | -1 | -1
COCCn1c(SCC(=O)Nc2ccc(C)cc2C)nc2c(oc3ccccc32)c1=O | -4 | -1 | 1.1 | 0 | 0.9*
COC(=O)c1sc(NC(=O)c2cc3c(s2)CCCC3)nc1C | 89 | 7 | 5.7* | 5 | -1
Cc1c(/C=N/NC(=O)c2ccc(Br)o2)cnn1C | . | 9 | . | 6.2* | 0
COc1ccc(C(=O)/C=C/c2cccs2)c(OC(=O)c2cccc([N+](=O)[O-])c2)c1 | 21 | 2 | 6* | -1 | -1
COc1cc(/C=N/NC(=O)CN2CCCCC2)ccc1OCc1ccc(Br)cc1 | 134 | 12* | 4.5* | 3 | 0
CCOC(=O)[C@@]12CCCC3=C1N(CCC3)C(=O)[C@H]2CC(=O)NCc1cccc2ccccc12 | . | 0 | . | -1 | -2
CCCCCCNC(=O)c1c(N)[nH]c(C(=O)c2ccccc2)c1-c1ccc(O)cc1 | . | -2 | . | -3 | -2
C=CCN1[C@@H](Cc2ccccc2)COc2cc(F)ccc2S1(=O)=O | . | 2 | . | -2 | -2
CCC(=O)Oc1ccc(-c2nc(-c3cccnc3)no2)cc1 | 82 | 11* | 2.8 | 2 | -1
CCOC(=O)c1c(C)[nH]c(N=Nc2ccccc2Cl)c1C | . | 8 | . | 0 | -1
Cc1ccc2nc(CCc3ccc(N)cc3)[nH]c2c1 | . | 11* | . | 2 | 0
CCN(C(=O)[C@H]1CC(=O)O[C@@H]1c1ccccc1)c1ccccc1 | . | -4 | . | 1 | -1
COc1ccc2[nH]cc(/C=C/C(=O)c3ccccc3)c2c1 | . | 11* | . | 5 | 0
CNC(=S)N/N=C(\C)c1ccc(N2CCOCC2)cc1 | 31 | 0 | 6.3* | 5 | -1
CCN1CCN(CC(=O)c2c[nH]c3ccccc23)CC1 | -3 | -2 | 0.94 | 5.6* | 1
O=C(Nc1cccc(C(F)(F)F)c1)Nc1nnc([C@@H]2C[C@H](O)[C@@H](CO)O2)s1 | . | 10* | . | -2 | 0

Compound activity (PubChem)
